In all, about 10,000 compounds went through this assay and about 5,600 (56%) were called active. So high a share suggests a set chosen from earlier hits. The list is a sample of the results. A number with no mark means an inactive call. Cut-off read from the data, not from the text of the source: active = inhibition above about 40%; inactive = the rest.
target: Protein Mdm4 (Homo sapiens) + E3 ubiquitin-protein ligase Mdm2 (Homo sapiens) (UniProt O15151+Q00987); experiment: inhibition of human Mdm2/MdmX pairing – luminescence, single concentration, confirmation (AID 489028); conditions: Mdm2-MdmX binding, luminescent assay; at 8 µM; hits give high values
Sequence (O15151 whole entry, looked up): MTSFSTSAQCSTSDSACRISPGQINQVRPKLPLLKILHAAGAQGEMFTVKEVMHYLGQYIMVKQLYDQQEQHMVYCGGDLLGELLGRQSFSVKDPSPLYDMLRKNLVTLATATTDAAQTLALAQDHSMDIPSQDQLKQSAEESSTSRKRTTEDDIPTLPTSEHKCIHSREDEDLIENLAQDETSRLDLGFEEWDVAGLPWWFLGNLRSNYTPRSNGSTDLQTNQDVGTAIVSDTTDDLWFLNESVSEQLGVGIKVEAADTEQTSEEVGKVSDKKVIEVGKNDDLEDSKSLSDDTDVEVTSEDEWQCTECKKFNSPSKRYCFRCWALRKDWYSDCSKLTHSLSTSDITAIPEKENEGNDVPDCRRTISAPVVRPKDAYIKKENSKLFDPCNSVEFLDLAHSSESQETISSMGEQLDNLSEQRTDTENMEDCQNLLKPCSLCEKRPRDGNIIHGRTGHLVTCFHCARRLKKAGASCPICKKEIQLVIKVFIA
Sequence (Q00987 whole entry, looked up): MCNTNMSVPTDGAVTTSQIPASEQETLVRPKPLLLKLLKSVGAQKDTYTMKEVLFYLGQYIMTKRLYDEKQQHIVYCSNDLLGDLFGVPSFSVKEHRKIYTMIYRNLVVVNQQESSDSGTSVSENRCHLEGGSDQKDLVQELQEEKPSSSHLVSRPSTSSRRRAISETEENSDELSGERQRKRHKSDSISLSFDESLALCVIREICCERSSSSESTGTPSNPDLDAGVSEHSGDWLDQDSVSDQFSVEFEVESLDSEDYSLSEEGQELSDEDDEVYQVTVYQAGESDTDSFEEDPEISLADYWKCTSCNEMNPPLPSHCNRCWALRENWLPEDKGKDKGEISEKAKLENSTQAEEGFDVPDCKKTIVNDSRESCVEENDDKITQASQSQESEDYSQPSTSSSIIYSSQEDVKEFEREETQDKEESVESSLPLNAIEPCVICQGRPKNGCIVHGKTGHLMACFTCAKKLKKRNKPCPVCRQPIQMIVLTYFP

Compound	inhibition
CNC(=O)O/N=C(\N)Cc1csc2ccc(Cl)cc12	90.3% (active)
CC1(C)Cc2c(C#N)c(N3CCNCC3)nc(-c3ccco3)c2CS1	24.1%
O=C(c1cc2nc(-c3ccccc3)cc(-c3ccccc3)n2n1)N1CCC2(CC1)OCCO2	16.3%
O=C1C2(Cl)C3(Cl)C4(Cl)C(Cl)(Cl)C5(Cl)C3(Cl)C1(Cl)C5(Cl)C24Cl (stereo not drawn)	49.5% (active)
CCOc1ccc(-c2cc(C)[n+](CCN(CC)CC)c(-c3ccc(OCC)cc3)c2)cc1	84.5% (active)
CCCCC(=O)N/N=C/c1c(O)n(CCC2=CCCCC2)c(=O)[nH]c1=O	20.9%
COC(=O)C1=C(c2ccc(F)cc2OCc2ccccc2)C[C@@H]2CC[C@H]1N2C(=O)NCc1ccc(Cl)cc1	31.1%
COC(=O)C1=C(c2ccc(F)cc2OCc2ccccc2)C[C@@H]2CC[C@H]1N2C(=O)NCc1ccc2[nH]ccc2c1	18.9%
CCCCCn1c(=O)c(C(=O)NCc2ccccc2)c(O)c2ccccc21	5.2%
CNC(=O)O/N=C(\N)Cc1csc2ccccc12	52.6% (active)
CNCC(O)c1cc(F)c(OCc2ccccc2)c(OCc2ccccc2)c1F (stereo not drawn)	17.8%
CCCCCCCCCCCCn1ccc(=N)cc1	98.3% (active)
Cc1cc2ccccn2c1C(C[N+](=O)[O-])c1c(F)cccc1Cl (stereo not drawn)	99.1% (active)
O=c1c2ccccc2nc(/C=C/c2ccc(F)cc2)n1-c1ccccc1O	31%
O=C1NC(=O)N(CCc2ccc(F)cc2)C(=O)/C1=C/C=C/c1ccccc1	57.2% (active)
CC(Cc1ccccc1)NCCC(c1ccccc1)c1ccccc1 (stereo not drawn)	19.1%
N#CC1=C(N)Oc2c(c(=O)oc3ccccc23)C1c1ccccc1OC(=O)c1cccs1 (stereo not drawn)	15.1%
O=Cc1cn(Cc2ccc(F)cc2Cl)c2ccccc12	28%

Reference: PubChem BioAssay AID489028 (Sanford-Burnham Center for Chemical Genomics, 2010)
